This passage reports growth results from PubChem BioAssay (NCI).

Several values for one entry are separate records, joined by “and”; a condition that tells them apart may be missing. Equal entries are not always repeated. About 83,000 compounds went through this panel and 20% of them were active in at least one assay; those are over-represented in the sample as a whole.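 Cells were grown in 96-well plates and exposed to the test compound at a single concentration for 48 hours; results are reported as percent growth, with values below 10 considered active.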 Activity calls are given as the source filed them.

The first experiment has as its system OVCAR-5 ovarian. Kind of experiment: NCI-60 one-dose screen, 48 h (100 = growth as untreated, 0 = no growth, -100 = all killed). The note with it: 10 µM. The method, then:
Growth inhibition of the OVCAR-5 human tumor cell line is measured as a screen for anti-cancer activity. Cells are grown in 96 well plates and exposed to the test compound for 48 hours. Compounds are tested at a single concentration, which is 10^-5 M for most compounds. The reported endpoint is percent growth (GI% or GIPRCNT), where numbers from 0 - 100% represent growth inhibition, and numbers from -100% - 0 represent cell death. For example, a value of 40 represents 60% growth inhibition. A value of 0 means no net growth occurred over the course of the experiment. A value of -40 indicates 40% of cells at the beginning of the experiment died by the end of the experiment. A value of -100 means all cells are dead at the end of the experiment.
NCI-60 Human Tumor Cell Lines Screen was performed using the standard one-dose NCI protocol, which is described in more detail at https://dtp.cancer.gov/discovery_development/nci-60/default.htm.
Compounds with GIPRCNT values below 10 were considered active. Activity score was based on GIPRCNT using the following formula: […]
Score is 0 for GIPRCNT values of 100 or above, 50 for GIPRCNT values of 0, and 100 for GIPRCNT values of -100.
On to `O=c1ccn2c(n1)OC1CC2OC1COC(c1ccccc1)(c1ccccc1)c1ccccc1` (stereo not given), for which the growth is 102% (inactive).

Still in this experiment, the particulars now being: 10 µM unless noted.
As for `COc1ccc(CCN=Cc2ccc(Cl)cc2)cc1OC`, the growth is 119% (inactive). In the case of `CC1CCC(=O)N1c1ccc(N)cc1` (stereo not given), the growth is 99.9% (inactive). As for `CC(CN(C)C)CN1c2ccccc2Sc2ccccc21` (stereo not given), the growth was 88.9% (inactive) and 79.7% (inactive). With `Cc1cnc(N)s1`, the growth is 90.7% (inactive). On to `CC1=CC(=O)c2cccc(NC3=NCCO3)c21`, for which the growth was 95.2% (inactive). As for `CC1NC(C)c2ccc3ccccc3c2O1` (stereo not given), the growth is 108% (inactive). For `CCN(CC)CCNC(=O)c1ccc(NCN2C(=O)NC(c3ccccc3)(c3ccccc3)C2=O)cc1`, the growth was 104% (inactive) and 119% (inactive). As to `Cc1onc(-c2c(F)cccc2Cl)c1-c1ncc(-c2ccc(Cl)cc2)o1`, the growth was 73.5% (inactive) and 68.1% (inactive). On the same count and under the same terms, as for `CCOC(=O)CN1CCC(C(=O)OCC)CC1`, the figure is 104% (inactive). For `CC(=O)c1cc2ccccc2o1`, the growth is 87.7% (inactive). With `NNc1ncnc2cccc(Cl)c12`, the growth was 97.5% (inactive). In the case of `COC(=O)CCOc1ccccc1`, the growth is 113% (inactive). Regarding `Oc1ccc(O)c(-c2ccccc2)c1`, the growth is 102% (inactive). Consider `C/C=C/C(=O)OCCCCCCCCCCCC`, for which the growth is 99.2% (inactive).

In the case of `NNC(=O)Nc1ccccc1`, the growth is 102% (inactive). The same measure, in the same setting: next, `CN(C)C(=S)N(C)C`: 105% (inactive); `Cc1ccc(NC(=S)N/C=C(\c2ccccc2)S(=O)Cc2ccccc2)c(C)c1` (stereo not given): 97% (inactive); `CCN(CC)C(CC(=O)c1ccccc1)C(=O)c1ccccc1` (stereo not given): 113% (inactive). As to `CCC(C)NC(=O)c1ccccc1C` (stereo not given), the growth is 79.6% (inactive).

Take `Cc1ccc(C(=O)c2ccc(C)cc2)cc1`: the growth was 103% (inactive). For `CCCC(=O)Oc1ccc2ccccc2c1`, the growth was 117% (inactive). Consider `COc1ccc(-n2[nH]c3c(cnc4ccccc43)c2=O)cc1`, for which the growth is 107% (inactive) and 108% (inactive). `Nc1nc(=S)c2[nH]cnc2[nH]1`: the growth was -30.1% (active). Take `CC(=O)/C(N=Nc1ccc(S(=O)(=O)c2ccc(N=N/C(C(C)=O)=C(/C)O)cc2)cc1)=C(\C)O`: the growth is 110% (inactive).

Take `CCOC(=O)c1csc(N)n1`: the growth is 106% (inactive) and 104% (inactive). Regarding `CCN(C)c1ccccc1`, the growth was 115% (inactive). The same measure, in the same setting: as for `Oc1cccnc1CN1CCOCC1`, the figure is 112% (inactive) and 92.8% (inactive); as for `CCCCC/C(C)=N\NC(N)=S`, 103% (inactive). On the same count and under the same terms, as for `CC(C)=NOC(C)C(=O)O` (stereo not given), the figure is 101% (inactive); as for `O=[N+]([O-])c1ccc(N2CCN=N2)cc1`, 87.7% (inactive); as for `CC(=O)Nc1ccc(OC(C)=O)cc1`, 35.7% (inactive) and 97.5% (inactive).

`O=P(O)(O)OC1C(OP(=O)(O)O)C(OP(=O)(O)O)C(OP(=O)(O)O)C(OP(=O)(O)O)C1OP(=O)(O)O.[Cu+2]` (stereo not given): the growth is 155% (inactive). Regarding `O=C(O)c1c2c(nc3ccccc13)Cc1ccccc1-2`, the growth is 109% (inactive) and 88.1% (inactive). Consider `O=C1C=CC[C@H](/C=C/c2ccccc2)O1`, for which the growth was 57.6% (inactive) and 54.9% (inactive). Regarding `CNc1ccc(Cl)cc1S(=O)(=O)c1ccccc1[N+](=O)[O-]`, the growth is 90.2% (inactive) and 105% (inactive). As for `CN(C)C(=N)N=C(N)N`, the growth is 115% (inactive) and 114% (inactive). Regarding `COC(=O)c1cc(C(=O)OC)cc([N+](=O)[O-])c1`, the growth is 106% (inactive). In the case of `CCc1ccccc1-n1[nH]c(C)c(C=N)c1=O`, the growth is 110% (inactive).

The same experiment, now with this note: 100 µM.
On to `O=c1ccn2c(n1)OC1CC2OC1COC(c1ccccc1)(c1ccccc1)c1ccccc1` (stereo not given), for which the growth is 101% (inactive).
